Source: the supplement of paper PMC10127200
Structures can show the parent of a compound that is named as a salt.

Each compound was assayed on 786-O (assay: Euclidean distance of Cell Painting phenotypic profile (signed KS, 77 features) to DMSO centroid (dimensionless distance); 5 or 10 uM (library dependent); higher = stronger phenotypic change vs DMSO (phenoactivity)). Conditions: 48 h.
Summary of the method: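 Phenoactivity is computed as Euclidean distance to the median vehicle profile. The profiles, drawn from 77 Harmony features scored as signed Kolmogorov-Smirnov statistics versus same-plate vehicle wells, were corrected for plate position, correlation-weighted and replicate-averaged at the top dose. Stained cells were imaged confocally at 20X (9 fields/well) after 48 h with library compounds at 10 or 5 uM, 0.1% DMSO final, in five cancer lines and a healthy fibroblast line.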

Row | Compound | Euclidean distance
1 | C[C@]12CC[C@@H]3c4ccc(O)cc4CC[C@H]3[C@@H]1CC[C@@H]2O [Estradiol] | 1.17
2 | CCOC(=O)c1c(N)sc2c1CCN(Cc1ccccc1)C2 [Tinoridine hydrochloride] | 1.51
3 | Nc1nc2[nH]cc(CCc3ccc(C(=O)N[C@@H](CCC(=O)O)C(=O)O)cc3)c2c(=O)[nH]1 [Pemetrexed Disodium Hydrate] | 2.12
4 | CC[C@]12CCCN3CCc4c(n(c5ccccc45)[C@@](O)(C(=O)OC)C1)[C@@H]32 [Vincamine] | 1.3
5 | O=C(/C=C/c1ccc(O)c(O)c1)c1ccc(O)cc1O [Butein] | 1.56
6 | CC(COc1ccccc1)NC(C)C(O)c1ccc(O)cc1 (stereo not drawn) [Isoxsuprine hydrochloride] | 1.44
7 | Nc1nnc(-c2cccc(Cl)c2Cl)c(N)n1 [Lamotrigine] | 0.851
8 | O=C(O)c1cccnc1 [Nicotinic Acid] | 1.53
9 | CC(C)(CO)[C@@H](O)C(=O)NCCC(=O)O [D-Pantothenic acid] | 1.36
10 | CC1(C)O[C@@H]2C[C@H]3[C@@H]4C[C@H](F)C5=CC(=O)C=C[C@]5(C)[C@@]4(F)[C@@H](O)C[C@]3(C)[C@]2(C(=O)CO)O1 [Fluocinolone Acetonide] | 1.43
11 | Cc1ccc(C(=O)N(CCCN)[C@@H](c2nc3cc(Cl)ccc3c(=O)n2Cc2ccccc2)C(C)C)cc1 | 3.64
12 | OC(CN1CCN(c2cccc(Cl)c2)CC1)C(c1ccccc1)c1ccccc1 (stereo not drawn) | 1.08
13 | COc1cc(/C=C/C(=O)O)ccc1O [Sodium ferulate] | 1.56
